Where “and” joins values, the source holds several entries; their conditions need not be identical. Equal entries are not always repeated. Results filed as inconclusive are left out. Entries that show only a call come without a potency. Calls of active or inactive are those of the source. Unless noted, calls come from the whole dose curve; as a rule, active = well fitted curve in the direction sought with a large enough effect; inconclusive = small, poorly fitted or top-dose-only effect, or another doubt; inactive = no such curve, though single readings can be large; an effect the other way counts as inactive or inconclusive.
What was measured:
[1] = P-glycoprotein substrates identified in KB-3-1 adenocarcinoma cell line, qHTS therapeutic library screen (AID 1346986); note: nearly all actives have a fitted effect of over 60% in size;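 note: potency is the fitted concentration of half-maximal effect; potency is for cytotoxicity meaning loss of cell viability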
In short: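 In 1536-well format, 500 cells/well received pinned compound titrations and were incubated 72 h, 5% CO2. Viability was read by CellTiter-Glo; cytotoxic if AC50 < 10 uM and efficacy >50%.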

[2] = P-glycoprotein substrates identified in KB-8-5-11 adenocarcinoma cell line, qHTS therapeutic library screen (AID 1346987); note: nearly all actives have a fitted effect of over 65% in size; note: potency is the fitted concentration of half-maximal effect
In short: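 Luminescence from CellTiter-Glo, read 5 min after addition, quantified survival of KB-8-5-11 (P-gp-overexpressing) cells exposed to compounds for 72 h. AC50 was derived from concentration-response curves.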

[3] = target: Atrial natriuretic peptide receptor 1 (Homo sapiens) (UniProt P16066); test: Natriuretic polypeptide receptor (hNpr1) antagonism - Pilot screen (AID 1347049; calls by dose curve;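 note: agonist-evoked cGMP luminescence read 20 min after hNppA addition; series mostly up to about 58 µM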)
Chain of Atrial natriuretic peptide receptor 1 (Homo sapiens) (P16066 whole entry, looked up): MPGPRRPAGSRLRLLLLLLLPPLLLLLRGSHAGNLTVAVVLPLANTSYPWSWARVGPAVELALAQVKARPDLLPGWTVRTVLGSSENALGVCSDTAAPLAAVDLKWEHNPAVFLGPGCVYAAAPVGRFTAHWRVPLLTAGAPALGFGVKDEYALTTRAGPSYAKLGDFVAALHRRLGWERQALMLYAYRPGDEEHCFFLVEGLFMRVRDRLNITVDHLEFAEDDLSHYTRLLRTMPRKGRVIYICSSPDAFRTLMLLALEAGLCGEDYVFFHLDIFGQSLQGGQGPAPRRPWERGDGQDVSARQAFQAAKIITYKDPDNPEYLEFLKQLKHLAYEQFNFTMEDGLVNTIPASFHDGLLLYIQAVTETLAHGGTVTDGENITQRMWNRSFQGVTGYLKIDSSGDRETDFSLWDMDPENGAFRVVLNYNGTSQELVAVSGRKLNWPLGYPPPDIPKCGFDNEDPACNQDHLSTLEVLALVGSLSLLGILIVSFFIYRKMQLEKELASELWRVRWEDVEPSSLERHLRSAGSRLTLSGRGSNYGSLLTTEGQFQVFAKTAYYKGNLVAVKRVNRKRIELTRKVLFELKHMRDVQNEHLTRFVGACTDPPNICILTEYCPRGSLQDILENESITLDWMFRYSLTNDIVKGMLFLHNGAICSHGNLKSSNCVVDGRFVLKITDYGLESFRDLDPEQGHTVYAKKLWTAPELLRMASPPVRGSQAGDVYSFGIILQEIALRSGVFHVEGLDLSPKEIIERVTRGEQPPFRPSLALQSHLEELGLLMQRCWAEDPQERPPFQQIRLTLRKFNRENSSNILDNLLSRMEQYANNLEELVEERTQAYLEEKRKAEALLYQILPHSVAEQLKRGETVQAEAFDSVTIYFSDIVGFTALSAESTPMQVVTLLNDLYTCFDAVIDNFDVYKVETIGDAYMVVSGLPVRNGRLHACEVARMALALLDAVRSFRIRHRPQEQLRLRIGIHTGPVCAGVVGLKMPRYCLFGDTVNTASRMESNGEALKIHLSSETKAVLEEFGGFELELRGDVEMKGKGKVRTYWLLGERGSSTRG
In short: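 cGMP-sensor HEK293/hNpr1 cells, 1500/well, plated overnight at 37C. 2% GloSensor reagent, 2 h RT. Compound (23 nL pin transfer) 30 min RT, baseline luminescence pre-read. 0.1 nM hNppA, 20 min RT, post-read.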

| Compound | Potency [1] | Potency [2] | outcome [3] |
| --- | --- | --- | --- |
| CC[C@@H]1C=C(C)C[C@H](C)C[C@H](OC)[C@H]2O[C@@](O)(C(=O)C(=O)N3CCCC[C@@H]3C(=O)O[C@H](C(C)=C[C@@H]3CC[C@H](Cl)[C@H](OC)C3)[C@H](C)[C@@H](O)CC1=O)[C@H](C)C[C@H]2OC | inactive | inactive |  |
| OC[C@H]1O[C@@H](Oc2cc(O)cc(C=Cc3ccc(O)cc3)c2)[C@H](O)[C@@H](O)[C@H]1O | inactive | inactive |  |
| Cc1nc(N)sc1-c1ccnc(Nc2ccc(N3CCOCC3)cc2)n1 | 1.46 µM (active) | 5.26 µM (active) and 1.16 µM (active) |  |
| CCC(=O)NC[C@H](Cc1ccc(OCCc2nc(-c3ccccc3)oc2C)cc1)NC(C)=CC(=O)c1ccc(C(F)(F)F)cc1 | inactive | inactive |  |
| Nc1ncnc2ccccc12 | inactive | inactive |  |
| C[C@H](NC(=O)C(=O)Nc1ccccc1C(C)(C)C)C(=O)N[C@@H](CC(=O)O)C(=O)COc1c(F)c(F)cc(F)c1F | inactive | inactive |  |
| O=c1c(O)c(-c2ccc(O)cc2)oc2cc(O)cc(O)c12 | inactive | inactive |  |
| NC(=O)c1cnc(-c2ccc(C3(N)CCC3)cc2)c(-c2ccccc2)c1 | 16.4 µM (active) | inactive |  |
| COc1cc(N2CCC(N3CCN(C)CC3)CC2)ccc1Nc1ncnc(Nc2ccccc2S(=O)(=O)C(C)C)n1 | 10.3 µM (active) | 5.9 µM (active) and 9.2 µM (active) |  |
| O=c1c(-c2ccc(O)cc2)coc2cc(O[C@@H]3O[C@H](CO)[C@H](O)[C@H](O)[C@H]3O)ccc12 | inactive | inactive |  |
| Nc1nc(F)nc2c1ncn2[C@@H]1O[C@H](COP(=O)(O)O)[C@@H](O)[C@H]1O | inactive | inactive |  |
| CC1(C)CCC[C@@]2(C)[C@@H]1CC[C@@]1(C)OC(=O)C[C@H]21 |  | inactive |  |
| CCCCCCCCCCCC1=C(O)C(=O)C=C(O)C1=O | inactive | inactive |  |
| O=C(Nc1c(Cl)cncc1Cl)c1ccc(OC(F)F)c(OCC2CC2)c1 | inactive | inactive |  |
| O=c1cc(-c2cccc3c2Sc2ccccc2S3)oc(N2CCOCC2)c1 | inactive | inactive |  |
| CN(C)CCC=C1c2ccccc2COc2ccc(CC(=O)O)cc21 | inactive | inactive |  |
| c1cc(-c2sc(-c3ccncc3)c(-c3ccncc3)c2-c2ccncc2)ccn1 |  | inactive |  |
| COc1ccc(-c2nc(N3CCOCC3)c3sc(CN(C)c4ncc(C(=O)NO)cn4)cc3n2)cn1 | 0.164 µM (active) | 20.9 nM (active) and 231 nM (active) |  |
| COc1ccc(-c2coc3cc(O)cc(O)c3c2=O)cc1 | inactive | inactive |  |
| CC1(C)Cc2c(sc(NC(=S)NC(=O)c3ccccc3)c2C(=O)O)CO1 | inactive | inactive |  |
| CCN(CC)CCOc1ccc(C(=C(Cl)c2ccccc2)c2ccccc2)cc1 | inactive | inactive |  |
| Cc1ccc([C@@H]2O[C@H](CO)[C@@H](O)[C@H](O)[C@@H]2O)cc1Cc1ccc(-c2ccc(F)cc2)s1 | inactive | inactive |  |
| Cc1ccc(Nc2cc(-c3cccc(N4C(=O)c5ccccc5C4=O)c3)ncn2)cc1NS(C)(=O)=O | inactive | inactive |  |

| Compound | Potency [1] | Potency [2] | outcome [3] |
| --- | --- | --- | --- |
| CNC(=O)c1ccc2cc(C3(O)CCn4cncc43)ccc2c1 (stereo not given) | inactive | inactive |  |
| CC1(C)S[C@H]2[C@H](NC(=O)[C@@H](N)c3ccc(O)cc3)C(=O)N2[C@@H]1C(=O)O | inactive | inactive |  |
| N#CC1(c2ccc(NC(=O)c3cccnc3NCc3ccncc3)cc2)CCCC1 |  | inactive |  |
| O=C(O)c1ccccc1C(=O)Nc1ccc(-c2ccccc2)cc1 | inactive | inactive |  |
| COc1cccc(-c2cc(=O)c3ccccc3o2)c1N | inactive | inactive | inactive |
| O=c1ccn([C@@H]2O[C@H](CO)[C@H](O)[C@H]2O)c(=O)[nH]1 | inactive | inactive |  |
| CC[C@H]1OC(=O)[C@H](C)[C@@H](O[C@H]2C[C@@](C)(OC)[C@@H](O)[C@H](C)O2)[C@H](C)[C@@H](O[C@@H]2O[C@H](C)C[C@H](N(C)C)[C@@H]2O)[C@](C)(O)C[C@@H](C)CN(C)[C@H](C)[C@@H](O)[C@]1(C)O | inactive | inactive |  |
| Nc1ncnc2c1ncn2[C@@H]1O[C@@H](CO)[C@H](O)[C@H]1O | inactive | inactive |  |
| COc1cc2c(cc1OC)CN(CCc1ccc(NC(=O)c3cc(OC)c(OC)cc3NC(=O)c3cnc4ccccc4c3)cc1)CC2 | inactive | inactive |  |
| COc1ccc2c(Oc3ccc(NC(=O)c4c(C)n(CC(C)(C)O)n(-c5ccccc5)c4=O)nc3)ccnc2c1 |  | inactive |  |
| COc1ccc(Cc2ccc(NC(N)=O)cc2)cc1-c1cccc(Cl)c1 |  | inactive |  |
| Cc1ccc(C(C)(O)c2nc3ccccc3s2)c(C)c1 (stereo not given) |  | inactive |  |
| NC1=N[C@@]2(c3cc(NC(=O)c4ccc(F)cn4)ccc3F)COC[C@@H]2CS1 |  | inactive |  |
| Cc1ccc(F)c(NC(=O)Nc2ccc(-c3cccc4[nH]nc(N)c34)cc2)c1 |  | 23.5 µM (active) |  |
| Cc1cc(OCCCc2c(C(=O)O)n(Cc3cccnc3)c3c(-c4c(COc5ccc(N6CCN([S+](C)(=O)[O-])CC6)cc5)nn(C)c4C)cccc23)cc(C)c1Cl |  | inactive |  |
| CC(C)(C)OC(=O)N[C@H]1CCCCCC=C[C@@H]2C[C@@]2(C(=O)NS(=O)(=O)C2CC2)NC(=O)[C@@H]2C[C@@H](OC(=O)N3Cc4cccc(F)c4C3)CN2C1=O |  | inactive |  |
| C[C@]12CC[C@@H]3c4ccc(O)cc4CC[C@H]3[C@H]1C[C@@H](O)[C@H]2O |  | inactive |  |
| CN(C)c1cc(NC(=O)CNC(C)(C)C)c(O)c2c1C[C@@H]1C[C@H]3[C@H](N(C)C)C(=O)C(C(N)=O)=C(O)[C@@]3(O)C(=O)C1=C2O |  | inactive |  |
| C=C1C(=O)OC2C=C(C)CCC=C(C)CCC12 (stereo not given) |  | inactive |  |
| NC(CO)(CO)CCc1ccc(Sc2cccc(OCc3ccccc3)c2)cc1Cl |  | 20.9 µM (active) |  |
| NS(=O)(=O)c1ccc(NC2=CC(=O)c3ccccc3C2=O)cc1 |  | inactive |  |
| COC(=O)C1=CO[C@@H](O)[C@@H]2C(CO)=CC[C@@H]12 |  | inactive |  |

— PubChem BioAssay (NCATS)
